{"source": "PubChem BioAssay (NCATS)", "note": "Values without a mark were called inactive. Calls come from the whole dose curve; as a rule, active = well fitted curve in the direction sought with a large enough effect; inactive = no such curve, though single readings can be large or run the other way. *1 amine or outer side, *2 acyl side, *3 side chain or, on linkers, in order; H or OH if unused. Where a SMILES comes first, the peptide text is derived from it. Bridges are numbered along the chain shown (N, C = ends). Roman numbers before positions name the chains, in order. [ ]: non-standard residue; d: D form. ξ: configuration not given here. Actinocin(9to1) = Cc1c2oc3c(C)ccc(C(=O)[*:1])c3nc-2c(C(=O)[*:2])c(N)c1=O; ξNMeV = CNC(C(=O)O)C(C)C; ξV = CC(C)C(N)C(=O)O; Sar = CNCC(=O)O"}
{"test": "qHTS for small molecule inhibitors of Yes1 kinase: Counter Assay (AID 686950);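 note: no kinase present so only ADP-Glo detection of a fixed ADP amount is tested; luminescence from ADP-Glo reporting ADP in a fixed ATP and ADP mixture; 0% = DMSO wells with ATP plus ADP and -100% = ATP-only wells without ADP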", "conditions": "series mostly up to 76.9 µM; activity change, negative = inhibition: at the top concentration", "text": "The Src family of non-receptor protein tyrosine kinases contains nine members, including Yes1, Src, Fyn, Lyn, and […]. These kinases have important roles in a variety of cellular functions, such as cell proliferation, survival, and differentiation. Src, the most well characterized member of this family, has been previously identified as a proto-oncogene. […] In melanoma, it has been shown that Yes1, and not other family members, such as Src, is functionally involved in the malignant phenotype. Additionally, a recent study examining the downregulation of Yes1 by shRNA found significant effects on cell survival/growth for basal-like and Her2-positive breast cancers. Despite the potential for Yes1 to be a target for the above-described cancers, there are very few reports on the identification of potent and selective inhibitors of Yes1 kinase. Antagonists of Yes1 would further elucidate Yes1 biology and help to confirm whether Yes1 is a viable target for therapeutic intervention in a variety of cancers.\nA compound that inhibits Yes1 could be important for the treatment of various cancers in which Yes1 is highly expressed and can also be used as a tool compound to help further elucidate Yes1 biology. To that end, we have developed a sensitive HTS biochemical assay for Yes1 activity. This assay was screened against several small compound libraries to look for modulators of activity. The cherrypicked compounds were screened against this counter assay, which evaluates whether the compounds have any effect on the ADP-Glo detection kit. Compounds that show inhibition in this assay have interference with the detection system. Inactivity is the desired output for this assay.\nNIH Molecular Libraries Probe Production Centers Network [MLPCN]\nNIH Chemical Genomics Center [NCGC]\nTwo microliter of buffer (columns 1-48) are dispensed into Greiner, white solid-bottom 1536-well assay plates. Compounds (23 nL) are then transferred via Kalypsys pin tool equipped with 1536-pin array (10 nL slotted pins, V&P Scientific, San Diego, CA). The library compounds are in columns 5-48 and columns 1-4 serve as controls with DMSO. Following addition of compound and a 20 minute incubation, 1 uL of substrate/product mix (ATP and ADP from Sigma-Aldrich, St. Louis, MO) is added to columns 1, 2, 5-48 and 1 uL of substrate (ATP) is added to columns 3-4, and the plate is incubated for 60 minutes at room temperature. The amount of ADP is then quantified by the ADP-Glo Kit (Promega, Madison, WI). First, 2 uL of the first kit reagent is added, and the reaction is incubated for 45 minutes; then, 4 uL of the second kit reagent are added and the reaction is incubated for 30 minutes at which time the luminescence is read on a Viewlux plate reader (Perkin-Elmer, Waltham, MA). The final concentration of reagents in the reaction are 0.08 mM ATP and 0.02 mM ADP (or 0.1 mM ATP in the no ADP control columns), 100 uM EGTA, 10 mM MgCl2, 50 mM Tris pH 7.5, 1 mM DTT, 150 mM NaCl, 0.01% Brij-35, and 5% glycerol. Data are normalized to DMSO-treated control columns with ATP and […] (maximum signal) and with just ATP (minimum signal)."}
{"smiles": "CN(NC(=O)CC(=O)NN(C)C(=S)c1ccccc1)C(=S)c1ccccc1", "activity change, negative = inhibition": "5.37%"}
{"smiles": "CCC1(Cc2ccc(N)cc2)CCC(=O)NC1=O", "note": "(stereo not given)", "activity change, negative = inhibition": "-0.931% [at 154 µM]"}
{"smiles": "C[C@@H]1CCN(C(=O)CC#N)C[C@@H]1N(C)c1ncnc2[nH]ccc12", "activity change, negative = inhibition": "-7.62%"}
{"smiles": "CCCCCCCCCCCCCCCCCCOP(=O)([O-])OC1CC[N+](C)(C)CC1", "activity change, negative = inhibition": "-0.4% [at 47.8 µM]"}
{"smiles": "Cc1c2oc3c(C)ccc(C(=O)N[C@@H]4C(=O)NC(C(C)C)C(=O)N5CCC[C@H]5C(=O)N(C)CC(=O)N(C)C(C(C)C)C(=O)O[C@@H]4C)c3nc-2c(C(=O)N[C@@H]2C(=O)NC(C(C)C)C(=O)N3CCC[C@H]3C(=O)N(C)CC(=O)N(C)C(C(C)C)C(=O)O[C@@H]2C)c(N)c1=O", "note": "(stereo not given in full) (I: T[ξV]P[Sar][ξNMeV] / II: T[ξV]P[Sar][ξNMeV]; ester I:1-I:C, II:1-II:C; linker I:N-II:N via Actinocin(9to1))", "activity change, negative = inhibition": "4.27%"}
{"smiles": "CCC1(O)CC2CN(CCc3c([nH]c4ccccc34)[C@@](C(=O)OC)(c3cc4c(cc3OC)N(C=O)[C@H]3[C@](O)(C(=O)OC)[C@H](OC(C)=O)[C@]5(CC)C=CCN6CC[C@]43[C@@H]65)C2)C1", "note": "(stereo not given in full)", "activity change, negative = inhibition": "-2.51%"}
{"smiles": "O=c1cc(C2=CC=CC3Sc4ccccc4SC23)oc(N2CCOCC2)c1", "note": "(stereo not given)", "activity change, negative = inhibition": "1.08%"}
{"smiles": "CC[C@@H](C(=O)O)C1CC[C@H](C)C([C@@H](C)[C@H](O)[C@H](C)C(=O)[C@H](CC)C2O[C@]3(C=C[C@@H](O)[C@]4(CC[C@@](C)(C5CC[C@](O)(CC)[C@H](C)O5)O4)O3)[C@H](C)C[C@@H]2C)O1", "note": "(stereo not given in full)", "activity change, negative = inhibition": "4.56%"}
{"smiles": "Cc1nnc(C(C)C)n1C1CC2CCC(C1)N2CC[C@H](NC(=O)C1CCC(F)(F)CC1)c1ccccc1", "note": "(stereo not given in full)", "activity change, negative = inhibition": "-1.95%"}
{"smiles": "NC(=O)Nc1cc(-c2ccc(CN3CCOCC3)c(F)c2)sc1C(=O)N[C@H]1CCCNC1", "activity change, negative = inhibition": "-0.9%"}
{"smiles": "CNC1CCN(C(Cc2cccc(-c3ccncc3)c2)C(=O)c2sc3c(F)ccc(F)c3c2Cl)CC1", "note": "(stereo not given)", "activity change, negative = inhibition": "3.95%"}
{"smiles": "COC(=O)C1=C(C)NC(C)=C(C(=O)OCCCN2CCC(c3ccccc3)(c3ccccc3)CC2)[C@H]1c1cccc([N+](=O)[O-])c1", "activity change, negative = inhibition": "3.38%"}
{"smiles": "O=C(O)CC/C=C\\CC[C@H]1[C@@H](N2CCCCC2)[C@@H](O)C[C@@H]1OCc1ccc(-c2ccccc2)cc1", "activity change, negative = inhibition": "0.782%"}
{"smiles": "CC(NC(=O)Cc1cc(F)cc(F)c1)C(=O)NC(C(=O)OC(C)(C)C)c1ccccc1", "note": "(stereo not given)", "activity change, negative = inhibition": "6.14%"}
{"smiles": "CCOc1cc2ncc(C#N)c(Nc3ccc(OCc4ccccn4)c(Cl)c3)c2cc1NC(=O)/C=C/CN(C)C", "activity change, negative = inhibition": "5.41%"}
